This is part of a sample that, as a whole, favours compounds with a hit. Of some 79,000 tested, about 15% had one in any assay. No stated cut-off is given here; in the data, active means growth inhibition above about 70%; inactive means the rest.
Key:
[1] = NCI Yeast Anticancer Drug Screen. Data for the rad50 strain (AID 155);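 further: 0% = growth of vehicle-only cultures of the same strain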; conditions: S. cerevisiae rad50 strain growth inhibition; at 50.0 µM; stronger effect = higher value
Outline: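 Readout: growth inhibition relative to vehicle-treated cultures. Compound exposure was carried out in a genetically defined yeast strain deficient in DNA damage repair.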

[2] = NCI Yeast Anticancer Drug Screen. Data for the mec2-1 strain (AID 157); conditions: S. cerevisiae mec2-1 strain, at 50.0 µM, stronger effect = higher value
Outline: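 Growth inhibition is read against vehicle-treated controls after compound exposure of the mec2-1 yeast strain, which is defective in DNA damage repair or cell cycle control.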

[3] = NCI Yeast Anticancer Drug Screen. Data for the sgs1 mgt1 strain (AID 161);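 further: 0% = growth of cultures given vehicle only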; conditions: S. cerevisiae sgs1 mgt1 strain, at 50.0 µM, stronger effect = higher value
Outline: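 Percent growth inhibition was derived by comparing compound-exposed mutant yeast with vehicle-exposed cultures. The strain carries alterations in DNA damage repair.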

[4] = NCI Yeast Anticancer Drug Screen. Data for the cln2 rad14 strain (AID 165);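 further: 0% = growth equal to vehicle treated cultures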; conditions: S. cerevisiae cln2 rad14 strain, at 50.0 µM, stronger effect = higher value
Outline: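 Growth inhibition, relative to vehicle-treated controls, is the read-out. The test organism is a yeast strain with defined genetic alterations, cln2 rad14.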

[5] = NCI Yeast Anticancer Drug Screen. Data for the bub3 strain (AID 167); conditions: S. cerevisiae bub3 mutant strain, at 50.0 µM, stronger effect = higher value
Outline: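 Readout: yeast growth inhibition, expressed relative to vehicle-only wells. The test organism is a mutant strain from a panel with lesions in DNA repair or checkpoint genes.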

[6] = NCI Yeast Anticancer Drug Screen. Data for the mlh1 rad18 strain (AID 175); conditions: S. cerevisiae mlh1 rad18 strain growth inhibition; at 50.0 µM; stronger effect = higher value
Outline: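 Cells of a genetically altered yeast strain, deficient in DNA damage repair, were treated with compound. Their growth was then compared with that of vehicle-treated cultures to give inhibition.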

Measured: growth inhibition

CC(O)CC(C)O (stereo unspecified)
inactive: [1] 1.9% | [2] -4.6% | [3] 2.95% | [4] -3.45% | [5] 6.15% | [6] 2.3%

O=C1OC(c2ccc([N+](=O)[O-])cc2)=N/C1=C\c1cccc([N+](=O)[O-])c1
inactive: [1] 23.1% | [2] 20.9% | [3] 36.2% | [4] 38.2% | [5] 22.1% | [6] 52%

CC(C)(C)NC(=O)NCCCCCCNC(=O)NC(C)(C)C
inactive: [1] -15.5% | [2] -13.9% | [3] -7.45% | [4] -27.9% | [5] 8.05% | [6] -7.9%

COc1ccccc1N1C(=O)C2c3[nH]c4ccccc4c3C3CCC(C(C)(C)C)CC3C2C1=O (stereo unspecified)
inactive: [1] 17.8% | [2] -11.3% | [3] -4.2% | [4] -12.2% | [5] -16.2% | [6] 5.5%

COC(=O)NC1(NC(=O)OC)NC(=O)c2cc(OC)c(OC)c(OC)c2N1
inactive: [1] 17.1% | [2] 8.45% | [3] 10.8% | [4] -10.8% | [5] -12.3% | [6] 3.85%

N#CC(=NCCO)C1=C(O)c2ccccc2C1=O
inactive: [1] 6.1% | [2] -10.7% | [3] -16.3% | [4] -30.6% | [5] -48% | [6] -12.3%

CCCCNC(=S)N/N=C/c1ccc(OC)cc1
inactive: [1] -10.8% | [2] 1.55% | [3] -1.3% | [4] -41% | [5] -1.85% | [6] -6.45%

CNc1c(F)cc(N=Nc2ccccc2)cc1F
inactive: [1] 14.7% | [2] -8.2% | [3] 30% | [4] -20.7% | [5] -4% | [6] 10.1%

NC(=S)N/N=C\CC(O)(C(F)(F)F)C(F)(F)F
inactive: [1] -16.7% | [2] -19.2% | [3] -7.45% | [4] 0.5% | [5] 7.1% | [6] -2.3%

CC[N+](C)(C)CC(O)(O)C(F)F
inactive: [1] -28.1% | [2] -32.7% | [3] -17.1% | [4] 2.25% | [5] -26.8% | [6] -16.2%

O=C(/C(=C\C(=O)c1cccs1)c1ccsc1)c1ccc(Br)cc1
inactive: [1] 1.2% | [2] -32% | [3] 11.2% | [4] -25.9% | [5] 14.5% | [6] -17.3%

O=C(O)C#Cc1cccc(Cl)c1
inactive: [1] -20.4% | [2] -24.3% | [3] -14.1% | [4] -9.9% | [5] -16.5% | [6] -12.8%

CC(C)CCOC(=O)c1ccccc1Cl
inactive: [1] 17.7% | [2] 18.5% | [3] 11.1% | [4] 12.4% | [5] 0.15% | [6] -14.6%

CC(=O)/C(C)=C\C1C(C)=CCCC1(C)C (stereo unspecified)
inactive: [1] -4.5% | [2] -33.4% | [3] -27.8% | [4] -23.3% | [5] -14.8% | [6] -5.85%

CCCCC1(O)CC2CC1C(C)C2(C)C (stereo unspecified)
inactive: [1] 0.3% | [2] 7.75% | [3] -3.45% | [4] 22.1% | [5] 16.4% | [6] 2.5%

Cc1ccccc1NC(=O)CSC#N
inactive: [1] 10.2% | [2] 7.35% | [3] 1.7% | [4] 20.1% | [5] -12.6% | [6] 8.75%

N#C/C(=C\c1ccc(Cl)cc1)C(=O)N/N=C/c1ccc(Cl)cc1
inactive: [1] 24.6% | [2] 27.1% | [3] 33% | [4] 1.35% | [5] 5.75% | [6] 27.9%

CCCCC(C(=O)O)C(C)CC (stereo unspecified)
inactive: [1] 35% | [2] 12.2% | [3] 18.8% | [4] 22.3% | [5] 36.5% | [6] 29.6%

N#CC(CC(=O)O)=C(c1ccccc1)c1ccccc1
inactive: [1] -6.75% | [2] -22.2% | [3] -20.5% | [4] 11.7% | [5] -50.8% | [6] 8.95%

CCOC(=O)COc1cc2c(cc1C(C)c1cc(OC)c(OC)c(OC)c1)OCO2 (stereo unspecified)
inactive: [1] 34.6% | [2] 2.2% | [3] 10.3% | [4] 18.1% | [5] 34% | [6] 10.9%

CC/C(C)=C1/CC(C)(C)N=C1C
inactive: [1] -11.7% | [2] -43.5% | [3] -10% | [4] -20.6% | [5] -12.2% | [6] -22.6%

CC(=O)CC(=O)Nc1ccc(C)c(C)c1
inactive: [1] -4.6% | [2] 2.15% | [3] 10% | [4] 7.95% | [5] 40% | [6] 12.5%

CC(C)[Si]1(C(C)C)N([Si](C)(C)F)[Si](C(C)C)(C(C)C)N1[Si](C)(C)F
inactive: [1] 7.7% | [2] 6.25% | [3] -3.05% | [4] 21% | [5] -4.45% | [6] 26.2%

Cc1cccc2c1CCC21OC(=O)c2c1ccc1ccccc21 (stereo unspecified)
inactive: [1] 10.9% | [2] 2.7% | [3] 6.3% | [4] 17.1% | [5] 15.2% | [6] 15.1%

N#CCCCN1C(=O)c2ccccc2C1=O
inactive: [1] -22.1% | [2] -18.9% | [3] -8.25% | [4] 21% | [5] -15.5% | [6] -18.4%

NC(=O)CCCC(C(N)=O)(c1ccccc1)c1ccccc1
inactive: [1] 9.2% | [2] 13.3% | [3] 3.25% | [4] -11.2% | [5] -7.15% | [6] -3.9%

Cc1cn(C)c2c1-c1c(cnn1-c1ccccc1)CC2
inactive: [1] 15.6% | [2] 3.75% | [3] 44% | [4] -2.4% | [5] 4.8% | [6] 23.4%

COC(=O)C1C2CC3c4[nH]c5cc(OC)ccc5c4CCN3CC2CC(OC(=O)CCc2cc(OC)c(OC)c(OC)c2)C1OC (stereo unspecified)
inactive: [1] -3.35% | [2] -0.2% | [3] 4.25% | [4] 13.4% | [5] 14.7% | [6] 9.85%

COc1ccc2c(c1)C(=O)C1CC(=O)CCC21 (stereo unspecified)
inactive: [1] -6.45% | [2] -10.4% | [3] -8.9% | [4] -21.8% | [5] -30.6% | [6] -8.9%

C[CH2][Ge]([CH2]C)[CH2]C.C[CH2][Ge]([CH2]C)[CH2]C.C[CH2][Ge]([CH2]C)[S][Ge]([CH2]C)[CH2]C
inactive: [1] 25.1% | [2] 29.5% | [3] 52.7% | [4] 40.4% | [5] 35.9% | [6] 6.75%

CCOC(=O)c1c(/N=C/c2cc(Br)cc(Br)c2O)sc2c1CCCC2
inactive: [1] -14.2% | [2] -19.1% | [3] -13.2% | [4] -15.1% | [5] -13.9% | [6] -25.1%

COc1cc(-c2ccc([NH2+][B-](F)(F)F)c(OC)c2)ccc1[NH2+][B-](F)(F)F
inactive: [1] 21.7% | [2] -2.05% | [3] 37.3% | [4] 29.1% | [5] 9.1% | [6] 18.9%

CC1C(c2ccccc2)NC(c2ccccc2)C(C)C1(O)c1ccccc1 (stereo unspecified)
inactive: [1] 10.3% | [2] 5.3% | [3] 11.6% | [4] -23.1% | [5] 11.1% | [6] 16.4%

Cc1ccc(S(=O)(=O)Oc2ccc(N(CC(=O)O)S(=O)(=O)c3ccc(C)cc3)cc2)cc1
inactive: [1] 45.3% | [2] 9.8% | [3] 29.4% | [4] 11.8% | [5] -1.35% | [6] 17.5%

Cc1cccc(NC(=O)c2c(Br)c(Br)c(Br)c(Br)c2C(=O)O)c1C
inactive: [1] 26.9% | [2] -18% | [3] 12.7% | [4] 2.85% | [5] 5.4% | [6] -4.3%

c1ccc(C(N=NC(c2ccccc2)c2ccccc2)c2ccccc2)cc1
inactive: [1] 4.4% | [2] -10.3% | [3] 3.75% | [4] -18.3% | [5] -21.8% | [6] 16.8%

O=C1OC(=O)C(Cl)=C1Cl
inactive: [1] 16.6% | [2] -10.5% | [3] 28.8% | [4] 10.7% | [5] 9.4% | [6] 22.3%

NCc1ccc(O)c(O)c1
inactive: [1] -13.9% | [2] 19.9% | [3] 15.3% | [4] 13% | [5] 5.6% | [6] 10.1%

NC(Cc1ccccc1)C(=O)O (stereo unspecified)
inactive: [1] -20.7% | [2] -12.4% | [3] -33.9% | [4] -73.7% | [5] -24.9% | [6] -20.6%

Nc1ccc2nnn(OC3CCCC3)c2c1
inactive: [1] 40.2% | [2] 13.9% | [3] 3.55% | [4] 9.4% | [5] -4.05% | [6] 0.4%

OCCNCc1cccc(-c2ccccc2)c1O
inactive: [1] 24.6% | [2] 3% | [3] 15.9% | [4] -18.8% | [5] 8.2% | [6] 16.9%
